According to PubChem BioAssay (NCATS):
Activity calls are given as the source filed them. Calls follow the shape of the dose curve; as a rule, active = well fitted inhibition curve with a large enough effect; inconclusive = small, poorly fitted or top-dose-only effect; inactive = flat fitted curve, though single readings scatter.

System: Nanoluciferase (engineered Oplophorus gracilirostris luciferase)
Assay: Primary Nanoluciferase (NLuc) qHTS assay for identification of artifact compounds. (AID 1845222);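 also: 0% = DMSO and -100% = no enzyme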
Conditions: NLuc-conditioned medium, Nano-Glo luminescence, 5 min; series mostly up to 54.1 µM; activity, negative = inhibition: at the top concentration
Method in brief: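 Compounds are pinned into diluted (1:55) conditioned medium of NLuc-expressing S16 cells and held 15 min at room temperature protected from light. Nano-Glo substrate follows, and luminescence is read 5 min later.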

Compound	activity, negative = inhibition	outcome
COc1c(Cl)cc2c([nH]c3cnccc32)c1NC(=O)c1cccnc1C	1.1% (inactive)	–
CN(C(=O)c1ccc(F)cc1C(F)(F)F)C1CCN(c2nnc(-c3ccnn3C)c3ccccc23)CC1	0.62% (inactive)	–
Cc1n[nH]c(C)c1Cc1sc2c(c1C(=O)N1C[C@H](O)CO1)c(=O)n(C)c(=O)n2CC(C)C	-3.09% (inactive)	–
CC(C)(N)C(=O)N[C@H](COCc1ccccc1)C(=O)N1CCC2(CC1)CN(S(C)(=O)=O)c1ccccc12	-1.76% (inactive)	–
CNC(=O)c1ccc(C)c(-n2c(C)cc(OCc3ccc(F)cc3F)c(Br)c2=O)c1	-0.488% (inactive)	–
CN(C)c1ccc(C2Nc3ccc4ccccc4c3C3=C2C(=O)CC(C)(C)C3)cc1Br (stereo not drawn)	-9.97% (inactive)	–
O=C(NOC[C@H](O)CO)c1ccc(F)c(F)c1Nc1ccc(I)cc1F	-2.88% (inactive)	–
C[C@H](NC(=O)Cc1cc(F)cc(F)c1)C(=O)N[C@@H]1C(=O)N(C)c2ccccc2-c2ccccc21	-1.42% (inactive)	–
CN(C)C(=O)c1ccc(S(=O)(=O)c2ccc(NC(=O)[C@@](C)(O)C(F)(F)F)c(Cl)c2)cc1	1.89% (inactive)	–
CCCS(=O)(=O)Nc1ccc(F)c(C(=O)c2c[nH]c3ncc(Cl)cc23)c1F	-0.0209% (inactive)	–
CCc1cc(Nc2nccc(-c3c(-c4ccc(OC)c(C(=O)Nc5c(F)cccc5F)c4)nc4ccccn34)n2)c(OC)cc1N1CCC(N2CCN(S(C)(=O)=O)CC2)CC1	-0.182% (inactive)	–
COc1ccccc1[C@H](c1cccc2ccccc12)[C@@](C)(C#N)C(=O)N1CCC(c2cccc(C(F)(F)F)c2)CC1	-0.485% (inactive)	–
O=C(Nc1ccc(F)c(C(F)(F)F)c1)Nc1nnc(-c2ccncc2)s1	-3.9% (inactive)	–
COc1cc2c(cc1OC)CN(CCc1ccc(NC(=O)c3cccc4c(=O)c5cccc(OC)c5[nH]c34)cc1)CC2	-0.342% (inactive)	–
CCOc1cc(C(=O)Nc2ccc(Cl)c(-c3nc4ccccc4[nH]3)c2)cc(OCC)c1OCC	-15.4% (inactive)	–
Cc1cc(SCc2sc(-c3ccc(C(F)(F)F)cc3)nc2C)ccc1OCC(=O)O	-0.498% (inactive)	–
C[C@@H]1CN(Cc2ccc(F)cc2)[C@@H](C)CN1C(=O)c1cc2c(C(=O)C(=O)N(C)C)cn(C)c2cc1Cl	3.86% (inactive)	–

Compound	activity, negative = inhibition	outcome
COc1cc2nccc(Oc3ccc(NC(=O)NC4CC4)c(Cl)c3)c2cc1C(N)=O	0.134% (inactive)	–
COc1cccc2cc(-c3nc(C4CCC(C(=O)O)CC4)n4ncnc(N)c34)[nH]c12 (stereo not drawn)	-7.08% (inactive)	–
Cn1cnc2c(F)c(Nc3ccc(Br)cc3Cl)c(C(=O)NOCCO)cc21	-0.243% (inactive)	–
Cc1cnc(Nc2ccc(OCCN3CCCC3)cc2)nc1Nc1cccc(S(=O)(=O)NC(C)(C)C)c1	-0.0376% (inactive)	–
CC(C)OC(=O)C1=CN(C(=O)c2ccc(F)c(F)c2)CC(C)(C)c2c1[nH]c1ccccc21	-6.44% (inactive)	–
Cc1cc(Nc2nc(N[C@@H](C)c3ncc(F)cn3)ncc2Cl)n[nH]1	-3.62% (inactive)	–
COc1cc(Nc2ncc3c(n2)-c2ccc(Cl)cc2C(c2c(F)cccc2OC)=NC3)ccc1C(=O)O	–	inactive
CC[C@H](Nc1ncnc2nc[nH]c12)c1nc2cccc(F)c2c(=O)n1-c1ccccc1	-6.53% [at 11.6 µM] (inactive)	–
CCCc1nn(C)c2c(=O)[nH]c(-c3cc(S(=O)(=O)N4CCN(C)CC4)ccc3OCC)nc12	3.25% (inactive)	–
CS(=O)(=O)c1ccc(C(=O)Nc2ccc(Cl)c(-c3ccccn3)c2)c(Cl)c1	-7.97% (inactive)	–
CNCc1ccc(-c2[nH]c3cc(F)cc4c3c2CCNC4=O)cc1	-19.9% (inactive)	–
Clc1ccc(Nc2nnc(Cc3ccncc3)c3ccccc23)cc1	-10.8% (inactive)	–
CNC(=O)c1ccccc1Sc1ccc2c(/C=C/c3ccccn3)n[nH]c2c1	-8.46% (inactive)	–
CC[C@@H](C)[C@H](NC(=O)[C@H](CC1CCCCC1)NC(=O)c1ccno1)C(=O)N1CCC2(CCc3ccccc32)CC1	0% (inactive)	–
O=C(c1cc(Cc2n[nH]c(=O)c3ccccc23)ccc1F)N1CCN(C(=O)C2CC2)CC1	-5.72% (inactive)	–
COc1nc(-c2ccc3c(c2)OCO3)n(-c2ccc(NC(=O)CSc3ccccc3)cc2)n1	-2.5% (inactive)	–
